PubChem BioAssay (NCI)
About 83,000 compounds went through this panel and 20% of them were active in at least one assay; those are over-represented in the sample as a whole.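 Values shown are percent growth following 48 h exposure of cells in 96-well plates to a single concentration of compound; below 10 was considered active.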 Values without a mark were called inactive. Calls of active or inactive are those of the source.

System: HOP-92 NSCLC
Assay: NCI-60 one-dose screen, 48 h (100 = growth as untreated, 0 = no growth, -100 = all killed)
Conditions: 10 µM unless noted

SMILES | growth
COc1ccc(C2C(C#N)=C(/N=C/c3ccc(Cl)cc3)Oc3c2sc2c(C)cccc32)cc1 (stereo not given) | 30.5%
CN1CC[C@@H]2[C@@]3(C)CC[C@H](O)C(C)(C)[C@@H]3CC[C@@]2(C)[C@]2(C)CC[C@@]3(CO)CCC(C)(C)C[C@@H]3C12 (stereo not given in full) | 66.8%
Clc1ccc2c(N/N=C/c3c[nH]c4ccccc34)ccnc2c1 | -88.7% (active)
O=c1c2cc(-c3ccc(F)cc3F)ccc2n(Nc2ccccc2)c(=O)n1-c1cccc(C(F)(F)F)c1 | -33.3% (active)
NC1[C@H]2CN(c3cnc(C(=O)Nc4cc(F)cc5cccnc45)cn3)C[C@@H]12 (stereo not given in full) | 24.8%
CCOC(=O)c1cccc(NC2=C(Cl)C(=O)c3nc(C)ccc3C2=O)c1 | 108%
O=C(CSc1nnc(-c2cccs2)n1-c1ccccc1)Nc1ccccc1 | 53.3%
CCc1cc2c(cc1Cl)nc1c(=O)[nH]c(=O)nc-1n2CCOCC(C)C | 126%
Cc1csc(/N=C(N)/N=C(\N)c2cccc(C#N)c2)n1 | 27%
Clc1ccc(CSc2nnc(-c3ccc(Cl)cc3)n2-c2ccccc2)cc1 | 89.5%
C#Cc1nc(C(=O)NCCCCCCC(=O)NO)cs1 | -74.6% (active)
CCCNNC(=O)c1ccc(-c2ccc(NC(=O)CCCCCCC(=O)N[C@H](C(=O)N3C[C@H](O)C[C@H]3C(=O)N[C@@H](C)c3ccc(-c4scnc4C)cc3)C(C)(C)C)cc2)cc1 | -26.7% (active)
CN1CCN(c2ccc(Nc3nc(NCCNC(=O)c4ccccc4)c4sccc4n3)cc2)CC1 | 69.4%
COc1cc2c3c(cc4c5c(ccc4c3c1OC)OCO5)N(CCN(C)C)C2=O | -9.11% (active)
N#Cc1c(-c2cccs2)cc(-c2cnccn2)nc1SCC(=O)N/N=C/c1ccc(Cl)cc1 | 89.4%
COC(=O)c1cccc(NC2=CC(=O)C(C)=C(C)C2=O)c1 | 123%
C#Cc1nc(/C=C/CCCCCCC(=O)NO)cs1 | -52.3% (active)
CC(=O)Nc1nc(C)c(-c2csc(Nc3ccccc3)n2)s1 | 24.6%

SMILES | growth
CC1=C(C)C(=O)C(Nc2ccc3c(c2)OCO3)=C(Br)C1=O | -22.9% (active)
N#Cc1cccc(-c2cc(-c3ccc4c(c3)OCCO4)[nH]n2)c1 | 75.5%
COc1ccc2c(c1)c(-c1nc(N)nnc1-c1c[nH]c3ccccc13)cn2C | 54%
CC1(C)CC[C@]23CC[C@]4(C)[C@H](CC[C@@H]5[C@@]6(C)CC[C@H](N)C(C)(C)[C@@H]6CC[C@]54C)[C@H]2[C@H]1OC3 | 69.3%
Fc1cccc(Cl)c1/C=N/Nc1nc(N/N=C/c2c(F)cccc2Cl)nc(N2CCCCC2)n1 | -1.32% (active)
Cc1ccccc1N1CCN(C2=C(Cl)C(=O)c3ncccc3C2=O)CC1 | 118%
CC(=O)OC[C@@]12Oc3c(cccc3-c3ccc(O)c4c3O[C@]3(COC(C)=O)C(=C4O)C(=O)C[C@H](C)[C@@H]3OC(C)=O)C(O)=C1C(=O)C[C@H](C)[C@@H]2OC(C)=O | -25.2% (active)
COc1ccc(CC(C)=C(c2ccc(OCCN3CCCC3)cc2)c2ccc(OCCN3CCCC3)cc2)cc1 | -82.4% (active)
CNC(=O)c1cc(N2CCc3cc(NC(=O)Nc4ccc(N5CCOCC5)c(C(F)(F)F)c4)ccc32)ccn1 | 14.1%
CN(C)CC(=O)Nc1nc(-c2cccc(NS(=O)(=O)c3cccc4c(N(C)C)cccc34)c2)cs1 | 60.8%
NCCNC(=O)c1cccc(COc2ccccc2NC(=O)c2cc(Cl)c(Cl)[nH]2)c1 | 107%
COc1cccc2c1C=CC1(O2)Oc2cccc(OC)c2C=C1C (stereo not given) | -5.13% (active)
COc1ccc(-c2c(C(N)=O)c(N)n(Cc3nc4ccccc4[nH]3)c(=O)c2C#N)c(OC)c1 | 101%
NC1C2CCC1CN(c1cnc(C(=O)Nc3cc(F)cc4cccnc34)cn1)C2 (stereo not given) | 47.9%
COc1ccc2c(c1)c(-c1nnc(N)nc1-c1c[nH]c3ccc(F)cc13)cn2C | 68.7%
COc1ccc([C@H]2C(=O)N(c3cc(OC)c(OC)c(OC)c3)[C@@H]2c2ccc(OC)c(O)c2)cc1 | 6.76% (active)
CCOC(=O)c1cnc2c(-c3ccc(Cl)c(Cl)c3)cnn2c1 | 39.9%
